Measurements taken from ChEMBL document CHEMBL3988442, “University of Dundee, Small-Polar-MMV Screening Library” (2021).
For some of these results: Entries with a potency or affinity are not part of this list.

Experiments:
Parameters in all cases: scale not given: direction of the effect not stated beside the values
[1] = molecular target: Protein translocase subunit SecA (Escherichia coli (strain K12)) (UniProt P10408); assay: Assay to Identify E. coli SecA ATPase Inhibitors; type: functional; conditions: 30 µM
[2] = molecular target: T1, Ubiquitin-activating enzyme e1, putative (Leishmania donovani (strain BPK282A1)) (UniProt E9BSI1); assay: Leishmania donovani Ubiquitin Activating Enzyme (LdE1); type: functional; conditions: 30 µM
T1 sequence (whole entry): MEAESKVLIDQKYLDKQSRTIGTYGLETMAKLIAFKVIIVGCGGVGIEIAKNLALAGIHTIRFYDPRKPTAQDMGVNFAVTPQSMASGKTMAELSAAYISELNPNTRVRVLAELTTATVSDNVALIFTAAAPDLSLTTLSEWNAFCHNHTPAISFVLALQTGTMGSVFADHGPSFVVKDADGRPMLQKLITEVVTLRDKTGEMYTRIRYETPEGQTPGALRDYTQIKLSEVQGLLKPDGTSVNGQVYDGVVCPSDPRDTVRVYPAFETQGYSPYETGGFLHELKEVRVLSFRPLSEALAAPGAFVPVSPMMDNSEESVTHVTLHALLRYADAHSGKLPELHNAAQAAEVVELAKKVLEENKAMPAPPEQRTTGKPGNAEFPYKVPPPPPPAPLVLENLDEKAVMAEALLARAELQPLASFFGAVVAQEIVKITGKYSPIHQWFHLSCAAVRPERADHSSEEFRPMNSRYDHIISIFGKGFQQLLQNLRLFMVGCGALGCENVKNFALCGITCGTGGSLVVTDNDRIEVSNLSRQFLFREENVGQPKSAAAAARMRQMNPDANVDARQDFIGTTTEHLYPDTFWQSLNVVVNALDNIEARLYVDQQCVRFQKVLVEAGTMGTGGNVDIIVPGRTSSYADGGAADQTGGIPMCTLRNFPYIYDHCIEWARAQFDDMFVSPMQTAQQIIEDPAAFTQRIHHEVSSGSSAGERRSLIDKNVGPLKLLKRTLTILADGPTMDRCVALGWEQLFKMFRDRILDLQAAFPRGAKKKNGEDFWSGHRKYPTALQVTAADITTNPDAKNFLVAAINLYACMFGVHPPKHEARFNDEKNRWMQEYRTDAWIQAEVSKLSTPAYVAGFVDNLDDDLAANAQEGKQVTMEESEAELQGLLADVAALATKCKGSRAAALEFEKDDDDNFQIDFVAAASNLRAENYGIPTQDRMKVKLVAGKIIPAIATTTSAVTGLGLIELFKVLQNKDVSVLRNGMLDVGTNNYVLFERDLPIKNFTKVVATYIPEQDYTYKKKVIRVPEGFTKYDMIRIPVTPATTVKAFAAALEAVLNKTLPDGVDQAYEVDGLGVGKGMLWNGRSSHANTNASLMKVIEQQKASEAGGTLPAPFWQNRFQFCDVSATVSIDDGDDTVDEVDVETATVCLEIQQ

[3] = molecular target: AMP-activated protein kinase, AMPK (Homo sapiens) (UniProt P54646+O43741+P54619+Q9UGJ0+Q9Y478+Q13131+Q9UGI9); assay: AMP-dependent Kinase enzyme assay. An in vitro enzyme assay that detects ADP turnover that is directly proportional to AMPK activity. This uses naive AMPK that is activated during the assay with MK-8722; type: functional; conditions: 30 µM
[4] = molecular target: Sialic acid-binding Ig-like lectin 9 (Homo sapiens) (UniProt Q9Y336); assay: Hs-Siglec9 ALPHAscreen SOP 20170721; conditions: 10 µM
Trypanosoma cruzi = assay: Trypanosoma cruzi phosphomannomutase and mannose-1-phosphate guanylyltransferase assay; type: functional; conditions: 10 µM
[5] = molecular target: T2, Arginase-2, mitochondrial (Homo sapiens) (UniProt P78540); assay: in vitro enzyme assay to detect the production of urea directly proportional to the activity of Arginase II; type: functional; conditions: 33.3 µM; further: in the data most compounds retested in dose-response had high values
T2 sequence (whole entry): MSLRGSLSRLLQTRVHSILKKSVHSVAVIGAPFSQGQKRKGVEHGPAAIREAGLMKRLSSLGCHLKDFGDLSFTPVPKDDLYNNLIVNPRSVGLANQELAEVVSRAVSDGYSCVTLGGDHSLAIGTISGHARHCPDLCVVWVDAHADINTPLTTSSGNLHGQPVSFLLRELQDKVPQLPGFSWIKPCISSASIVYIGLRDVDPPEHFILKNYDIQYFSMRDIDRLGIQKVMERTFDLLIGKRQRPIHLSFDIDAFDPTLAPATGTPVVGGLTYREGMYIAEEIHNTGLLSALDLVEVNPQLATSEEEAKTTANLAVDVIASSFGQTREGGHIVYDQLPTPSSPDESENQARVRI

[6] = molecular target: T3, Proteasome subunit beta (Trypanosoma cruzi) (UniProt O96673); assay: Trypanosoma cruzi proteasome chymotrypsin-like activity (TcProtChymo) assay.; further: in the data most compounds retested in dose-response had high values; type: functional; conditions: 9.37 µM
T3 sequence (whole entry): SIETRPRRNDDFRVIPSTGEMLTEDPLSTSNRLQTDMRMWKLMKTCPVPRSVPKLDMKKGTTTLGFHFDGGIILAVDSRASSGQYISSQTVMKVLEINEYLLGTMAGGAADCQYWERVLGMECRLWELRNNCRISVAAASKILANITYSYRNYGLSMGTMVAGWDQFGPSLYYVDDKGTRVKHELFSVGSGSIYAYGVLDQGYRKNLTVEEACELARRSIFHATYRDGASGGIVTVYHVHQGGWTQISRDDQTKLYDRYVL

Homo sapiens = organism: Homo sapiens; assay: To identify inhibition of the IFN signalling (Jak-Stat) pathway via expression of an eGFP reporter gene under the control of an IFN-stimulated response element (ISRE) containing MxA promoter.; type: functional; conditions: 30 µM
[7] = molecular target: T4, Tyrosyl-tRNA synthetase, putative (Trypanosoma cruzi (strain CL Brener)) (UniProt Q4DSP6); assay: Trypanosoma cruzi tyrosyl tRNA synthetase (TcYRS) _High Tyrosine SOP; type: functional; conditions: 30 µM; further: in the data most compounds retested in dose-response had high values
T4 sequence (whole entry): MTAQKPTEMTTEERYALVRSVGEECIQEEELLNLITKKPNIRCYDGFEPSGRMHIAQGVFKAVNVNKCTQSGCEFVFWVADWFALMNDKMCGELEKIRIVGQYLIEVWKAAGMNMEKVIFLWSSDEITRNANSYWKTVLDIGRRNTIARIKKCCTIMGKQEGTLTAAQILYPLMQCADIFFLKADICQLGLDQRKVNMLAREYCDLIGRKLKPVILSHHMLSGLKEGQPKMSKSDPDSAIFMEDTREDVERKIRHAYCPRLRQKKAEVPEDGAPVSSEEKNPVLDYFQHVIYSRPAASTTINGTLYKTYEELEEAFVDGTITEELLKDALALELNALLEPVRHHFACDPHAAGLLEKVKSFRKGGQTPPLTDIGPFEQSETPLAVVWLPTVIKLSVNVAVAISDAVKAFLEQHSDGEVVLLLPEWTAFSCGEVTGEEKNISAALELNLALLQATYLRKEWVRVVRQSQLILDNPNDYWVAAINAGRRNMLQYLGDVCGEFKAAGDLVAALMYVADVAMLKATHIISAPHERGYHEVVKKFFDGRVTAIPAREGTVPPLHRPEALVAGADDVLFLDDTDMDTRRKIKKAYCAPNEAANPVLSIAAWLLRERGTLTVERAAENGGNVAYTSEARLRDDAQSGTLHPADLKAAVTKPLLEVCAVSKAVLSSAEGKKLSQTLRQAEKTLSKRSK

[8] = molecular target: T4, Tyrosyl-tRNA synthetase, putative (Trypanosoma cruzi (strain CL Brener)); assay: Trypanosoma cruzi tyrosyl tRNA synthetase (TcYRS) SOP; type: functional; conditions: 30 µM
[9] = molecular target: Chromo domain-containing protein 1 (Saccharomyces cerevisiae (strain ATCC 204508 / S288c) (Baker's yeast)) (UniProt P32657); assay: ScCHD-1 Enzyme Inhibition Assay; type: functional; conditions: 30 µM; further: in the data most compounds retested in dose-response had high values
Sequence of Chromo domain-containing protein 1 (Saccharomyces cerevisiae (strain ATCC 204508 / S288c) (Baker's yeast)) (P32657 whole entry, the tested form may be a part): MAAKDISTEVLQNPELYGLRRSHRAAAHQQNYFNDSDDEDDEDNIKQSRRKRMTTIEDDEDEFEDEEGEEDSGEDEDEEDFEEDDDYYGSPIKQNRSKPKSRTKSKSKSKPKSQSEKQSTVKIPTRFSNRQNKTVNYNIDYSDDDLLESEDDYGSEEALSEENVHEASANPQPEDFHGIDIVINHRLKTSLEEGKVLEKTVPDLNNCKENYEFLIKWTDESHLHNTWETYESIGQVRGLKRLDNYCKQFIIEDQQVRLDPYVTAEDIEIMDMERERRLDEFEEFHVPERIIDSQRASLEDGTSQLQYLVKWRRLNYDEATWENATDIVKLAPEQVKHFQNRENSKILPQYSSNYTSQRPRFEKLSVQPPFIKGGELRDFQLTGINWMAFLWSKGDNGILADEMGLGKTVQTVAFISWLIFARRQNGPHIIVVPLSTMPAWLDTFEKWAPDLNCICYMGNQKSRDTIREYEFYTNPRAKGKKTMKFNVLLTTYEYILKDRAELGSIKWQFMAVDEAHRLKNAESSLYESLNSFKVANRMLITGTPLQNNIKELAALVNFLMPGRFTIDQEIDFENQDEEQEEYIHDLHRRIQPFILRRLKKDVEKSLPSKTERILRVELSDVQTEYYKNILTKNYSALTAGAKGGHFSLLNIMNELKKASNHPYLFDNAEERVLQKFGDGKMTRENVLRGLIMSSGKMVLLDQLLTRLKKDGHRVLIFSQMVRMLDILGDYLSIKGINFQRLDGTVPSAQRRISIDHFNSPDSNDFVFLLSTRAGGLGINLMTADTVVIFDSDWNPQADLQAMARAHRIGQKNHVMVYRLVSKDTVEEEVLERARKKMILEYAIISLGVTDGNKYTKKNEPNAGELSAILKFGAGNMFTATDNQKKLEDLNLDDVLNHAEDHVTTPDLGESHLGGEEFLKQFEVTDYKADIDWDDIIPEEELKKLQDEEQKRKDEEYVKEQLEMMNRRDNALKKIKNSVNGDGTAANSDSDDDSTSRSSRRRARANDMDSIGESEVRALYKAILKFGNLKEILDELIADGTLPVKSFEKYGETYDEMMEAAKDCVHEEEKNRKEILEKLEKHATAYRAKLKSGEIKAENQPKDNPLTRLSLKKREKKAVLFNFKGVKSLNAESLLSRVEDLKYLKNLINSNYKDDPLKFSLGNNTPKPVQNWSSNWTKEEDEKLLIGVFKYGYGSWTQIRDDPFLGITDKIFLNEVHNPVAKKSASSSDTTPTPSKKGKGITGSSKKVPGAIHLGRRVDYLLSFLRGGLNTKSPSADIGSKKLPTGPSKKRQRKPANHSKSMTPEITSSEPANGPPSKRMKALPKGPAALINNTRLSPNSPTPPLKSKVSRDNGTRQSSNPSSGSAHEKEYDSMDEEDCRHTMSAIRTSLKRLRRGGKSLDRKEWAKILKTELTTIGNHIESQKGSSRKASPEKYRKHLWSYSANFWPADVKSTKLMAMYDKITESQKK

Sequence of Protein translocase subunit SecA (Escherichia coli (strain K12)) (P10408 whole entry): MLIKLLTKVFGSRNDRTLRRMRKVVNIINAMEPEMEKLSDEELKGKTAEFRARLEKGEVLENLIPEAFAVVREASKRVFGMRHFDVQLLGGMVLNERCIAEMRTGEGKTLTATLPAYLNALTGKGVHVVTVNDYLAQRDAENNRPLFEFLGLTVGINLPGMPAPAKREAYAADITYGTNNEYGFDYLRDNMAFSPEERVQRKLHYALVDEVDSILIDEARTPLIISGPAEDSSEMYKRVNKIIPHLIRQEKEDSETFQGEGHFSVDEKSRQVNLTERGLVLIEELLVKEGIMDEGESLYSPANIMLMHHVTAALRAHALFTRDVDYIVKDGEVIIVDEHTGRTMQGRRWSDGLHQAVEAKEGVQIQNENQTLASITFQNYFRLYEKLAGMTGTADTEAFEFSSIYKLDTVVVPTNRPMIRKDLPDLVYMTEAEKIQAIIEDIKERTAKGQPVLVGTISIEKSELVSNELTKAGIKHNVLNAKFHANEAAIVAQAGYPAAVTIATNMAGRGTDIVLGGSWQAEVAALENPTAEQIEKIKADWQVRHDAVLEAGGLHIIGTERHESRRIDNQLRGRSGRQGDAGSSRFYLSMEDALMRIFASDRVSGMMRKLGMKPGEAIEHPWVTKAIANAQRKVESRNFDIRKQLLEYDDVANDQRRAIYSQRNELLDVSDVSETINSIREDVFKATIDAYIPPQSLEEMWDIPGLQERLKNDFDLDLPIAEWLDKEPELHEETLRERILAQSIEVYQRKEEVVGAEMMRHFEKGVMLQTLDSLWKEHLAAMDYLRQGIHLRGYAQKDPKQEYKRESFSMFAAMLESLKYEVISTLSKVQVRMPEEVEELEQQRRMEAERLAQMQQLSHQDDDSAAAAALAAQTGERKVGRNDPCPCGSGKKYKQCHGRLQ
Sequence of Sialic acid-binding Ig-like lectin 9 (Homo sapiens) (Q9Y336 whole entry): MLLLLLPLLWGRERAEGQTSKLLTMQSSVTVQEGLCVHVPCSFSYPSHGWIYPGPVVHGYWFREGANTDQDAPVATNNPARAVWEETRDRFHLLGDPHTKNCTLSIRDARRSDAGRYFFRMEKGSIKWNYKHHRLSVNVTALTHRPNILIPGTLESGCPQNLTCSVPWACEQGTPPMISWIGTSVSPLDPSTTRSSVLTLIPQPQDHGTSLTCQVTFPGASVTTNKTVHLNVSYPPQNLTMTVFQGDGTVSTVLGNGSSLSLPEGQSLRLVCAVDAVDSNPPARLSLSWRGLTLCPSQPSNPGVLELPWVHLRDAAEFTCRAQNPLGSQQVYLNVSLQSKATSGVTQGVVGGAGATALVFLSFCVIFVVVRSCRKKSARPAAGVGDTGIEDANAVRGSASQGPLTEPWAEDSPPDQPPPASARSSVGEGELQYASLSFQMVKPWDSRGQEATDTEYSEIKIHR

SMILES | Percent Effect [1] [%] | Percent Effect [2] [%] | Percent Effect [3] [%] | Percent Effect [4] [%] | Percent Effect (Trypanosoma cruzi) [%] | Percent Effect [5] [%] | Percent Effect [6] [%] | Percent Effect (Homo sapiens) [%] | Percent Effect [7] [%] | Percent Effect [8] [%] | Percent Effect [9] [%]
CN1CCN(Cc2cn3c(n2)CN(Cc2cccnc2)CC3)CC1 | 5.16 | 16.2 | 12.3 | -13.1 | -7.14 | 2.23 | 5.72 | 16.3 | 1.08 | 10.3 | -4.09
CC1=N[C@@]2(CC[C@@H]3CN(S(=O)(=O)CC(C)C)C[C@@H]32)C(=O)N1CC(C)C | -5.41 | 5.41 | 5.56 | -6.18 | -2.64 | 2.23 | 23.8 | -9.78 | 3.24 | 10.3 | -0.878
CN(c1ccncn1)C1CC2(CCN(C(=O)CCc3cccs3)C2)C1 (configuration not stated) | -3.27 | 1.35 | 6.25 | 8.01 | 5.34 | -1.16 | 1.87 | 39.7 | 5.38 | 6.49 | -4.42
CC(CNC(=O)c1ccc(F)cc1Cl)N1CCCC1 (configuration not stated) | -1.76 | 9.72 | 4.21 | -4.19 | -2.82 | 6.18 | 20.4 | -9.11 | 3.16 | 5.13 | -0.608
Cc1nn(C)c2c(N3CCN(C(=O)c4ccccc4)CC3)ncnc12 | 1.93 | 9.33 | 2.69 | -1.85 | -6.68 | -10.4 | 12 | 12.3 | 8.47 | 12.8 | -10.3
CC(=O)N1CCCN(C(=O)c2ccn(-c3cccc(Cl)c3)n2)CC1 | -2.55 | 15.6 | -0.208 | -4.72 | -4.31 | -1.42 | 12.8 | 10.3 | 5.83 | 14.6 | -6
O=C(NCCS(=O)(=O)N1CCc2ccccc21)c1c(O)cc(F)cc1F | -5.35 | 2.6 | -0.496 | -10.7 | 4.41 | -6.11 | 8 | 4.49 | -12.4 | 0 | -23.1
CNC(=O)CS(=O)(=O)C1CCN(S(=O)(=O)c2ccccc2Br)CC1 | 1.17 | 0 | 4.03 | 13.4 | 4.5 | 5.46 | 2.31 | 26.1 | 1.07 | 2.5 | -0.751
CCCNC(=O)NC(=O)CN(CC(C)O)c1ccccc1 (configuration not stated) | -3.79 | 10.4 | 2.88 | -6.45 | 6.95 | -0.632 | 6.22 | -9.46 | 5.71 | 9.41 | 2.09
CCc1ccc(S(=O)(=O)Nc2cc(C(=O)O)c(F)cc2F)s1 | -10.3 | 2.63 | -14.5 | 19.8 | 9.99 | 1.08 | 6.51 | 4.81 | 2.46 | 16.1 | -10.2
CN(Cc1ccco1)Cc1ccccc1CNC(=O)c1cc[nH]n1 | -2.78 | 0 | -0.254 | 5.67 | -6.56 | 0.952 | 15.2 | 18.9 | 1.59 | 4.88 | -4.37
CC(C)c1nc(C2CCCN2C(=O)c2cnc[nH]2)no1 (configuration not stated) | -7.47 | 8.11 | 3.18 | 5.28 | -6.96 | 0.554 | -5.75 | 23.2 | 0 | 1.22 | 4.79
CNc1nc(CNC(=O)Nc2ccccc2SC)cs1 | 1.51 | -2.63 | -1.33 | 0.229 | -2.07 | 3.83 | 7.69 | 10.1 | 1.47 | 4.88 | 3.33
CC(C)CCNC(=O)c1sccc1N(C)S(=O)(=O)c1ccccc1 | -0.473 | 23.7 | -3.53 | -18.2 | -0.0974 | -3.55 | 10.3 | 23.3 | -3.19 | 5.2 | -3.5
COCCOCC(=O)Nc1ccc(C)cc1F | -1.36 | 2.63 | 5.59 | -0.498 | 3.21 | 0 | 9.11 | -16.7 | 2.13 | 2.6 | 2.83
Cc1nc(CN2CCN(C(=O)c3cc(C4CC4)on3)CC2)cs1 | -6.45 | 13 | 2.57 | 3.64 | -0.686 | 5.68 | 4.45 | -4.72 | 4.76 | 18.8 | -6
O=C(Nc1nccs1)N(CCO)Cc1ccsc1 | -1.95 | 13.2 | -2.9 | -1.76 | 5.08 | -2.3 | 11.5 | -0.668 | 8.33 | 29.3 | -13.6
